Assay outcomes deposited in PubChem BioAssay by ICCB-Longwood Screening Facility, Harvard Medical School.
Mtb MbtI inh: MbtI salicylate synthase inhibition; P9WFX0; purified MbtI enzyme, fluorescence intensity read-out; inhibition, % (concentration not given with the values); 0.89% of 100,000 active; AID 493033; in the data active = inhibition mostly above about 56%, no sharp cut-off; inactive = mostly below about 77%
AID504770: E. coli YBA685 growth inhibition, screen for V. cholerae RctB inhibitors; E. coli YBA685 rctB-dependent plasmid, OD600 growth, 3 h; hits give low values; z-score (test concentration not listed); 0.27% of 130,000 active; AID 504770; in the data active = z-score below about -2, passing the limit was not always enough
MenB inh: inhibitors of Mycobacterium tuberculosis MenB enzyme; 0.43% of 100,000 active; MenB enzyme assay, absorbance read-out; inhibition, % (concentration not given with the values); in the data active = inhibition above about 21%, passing the limit was not always enough
Polio RdRp inh: inhibitors of poliovirus RNA polymerase binding and polymerization; poliovirus polymerase elongation, fluorescence polarization; hits give low values; 0.66% of 150,000 active; % elongation, % (compound at 16.7 µg/mL); P03300; in the data active = % elongation below about 90%
Target sequence (P03300 1749-2209 limits assumed): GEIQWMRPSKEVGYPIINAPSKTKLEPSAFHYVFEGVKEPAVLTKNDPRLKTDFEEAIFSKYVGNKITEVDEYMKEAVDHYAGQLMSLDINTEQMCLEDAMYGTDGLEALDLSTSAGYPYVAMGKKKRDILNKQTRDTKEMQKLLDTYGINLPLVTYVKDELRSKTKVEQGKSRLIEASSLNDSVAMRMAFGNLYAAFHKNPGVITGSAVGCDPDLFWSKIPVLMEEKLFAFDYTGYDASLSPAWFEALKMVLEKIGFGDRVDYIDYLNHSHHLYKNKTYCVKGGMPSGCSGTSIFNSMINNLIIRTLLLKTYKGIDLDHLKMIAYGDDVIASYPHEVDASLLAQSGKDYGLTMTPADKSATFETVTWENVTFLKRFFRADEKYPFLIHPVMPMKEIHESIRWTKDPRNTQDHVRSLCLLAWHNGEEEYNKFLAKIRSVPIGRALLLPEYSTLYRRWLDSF
* hit, by the source's call. Most compounds without a hit are left out; they make up all but 1.4% or so of the library.

What do the screens show for `O=c1[nH]nc(SCc2ccccc2)c(=O)[nH]1`?
Mtb MbtI inh: 0.8; AID504770: 0.05

How did CSc1nc(-c2ccco2)nn1S(C)(=O)=O do in these assays?
Mtb MbtI inh: 84.3*; AID504770: 2.55; MenB inh: -3.4; Polio RdRp inh: 100.0

How did Oc1c(Br)cc(Cl)cc1/C=N/c1ccccn1 do in these assays?
Mtb MbtI inh: 162.8; AID504770: -1.3; MenB inh: -104.0; Polio RdRp inh: 75.0*

Results for Cc1ccc(-n2nc(C)c(C(=O)N3CCN(c4ncccn4)CC3)n2)c(C)c1 ?
Mtb MbtI inh: -13.0; AID504770: -1.3; MenB inh: -3.5; Polio RdRp inh: 102.0

How did c1cc2c(cc1CNc1ccc(N3CCCC3)cc1)OCO2 do in these assays?
Mtb MbtI inh: 42.7; AID504770: -0.7; MenB inh: -37.1; Polio RdRp inh: 105.0

Results for Cc1ccc2nc(-c3ccc(C)s3)c(Nc3ccc4c(c3)OCCO4)n2c1 ?
Polio RdRp inh: 84.0*

How did COC(=O)C1=C2CC=CC2C(C(=O)OC)C1=O (configuration not stated) do in these assays?
AID504770: 2.3

How did Cc1nn(Cc2c(Cl)cccc2Cl)c(Cl)c1CN1CCN(CC(=O)N2CCCC2)CC1 do in these assays?
Mtb MbtI inh: 5.3; AID504770: 1.7; MenB inh: 15.1; Polio RdRp inh: 87.0*

How did Cc1cccc(C)c1OCc1nc2c3cnn(-c4ccccc4Br)c3ncn2n1 do in these assays?
Polio RdRp inh: 111.0

What do the screens show for `CC(C(=O)NCc1ccco1)N(C(=O)c1ccc(Cl)nc1)C1CCCCC1` (configuration not stated)?
Mtb MbtI inh: 3.8; AID504770: 1.5; MenB inh: -30.6; Polio RdRp inh: 103.0

How did O=C1C=CC(=O)N1CC1CCCO1 (configuration not stated) do in these assays?
Mtb MbtI inh: 61.5*; AID504770: -0.55; Polio RdRp inh: 100.0

What do the screens show for `O=C1C2C3C=CC(O3)C2C(=O)N1c1ccccc1C(F)(F)F` (configuration not stated)?
AID504770: -0.75

How did O=C1N=C(N2CCCCC2)S/C1=C\c1cccs1 do in these assays?
AID504770: -0.9; MenB inh: -9.3; Polio RdRp inh: 107.0

Results for CSc1ccc(CCNC(=O)CCc2c(C)nc3c4cccnc4nn3c2C)cc1 ?
Polio RdRp inh: 14.0*

What do the screens show for `Cn1c(C2CCCCC2)nc2ccccc21`?
Mtb MbtI inh: 0.7; AID504770: 1.2; MenB inh: 28.3*; Polio RdRp inh: 102.0

How did N#CCOC(=O)c1nc(-c2ccccc2)n(-c2ccccc2)n1 do in these assays?
Mtb MbtI inh: -5.0; AID504770: -0.5; MenB inh: -10.6; Polio RdRp inh: 83.0*

Results for CCC(=O)Oc1ccc2c(C)c(C)c(=O)oc2c1 ?
Mtb MbtI inh: inactive; AID504770: -0.4; MenB inh: -14.2; Polio RdRp inh: 101.0

Results for COc1ccc(CCNC(=O)c2ccc3c(c2)N(Cc2ccccc2)C(=O)c2ccccc2S3=O)cc1OC (configuration not stated) ?
Polio RdRp inh: -15.0*

How did Cn1cc(NC(=O)N(Cc2ccco2)CC2CCCO2)c2ccccc2c1=O (configuration not stated) do in these assays?
Mtb MbtI inh: -13.4; AID504770: 0.1; MenB inh: -27.0; Polio RdRp inh: 82.0*

What do the screens show for `O=c1c2ccccc2n2c(=S)[nH]nc2n1Cc1ccccc1`?
Mtb MbtI inh: 37.9; AID504770: -0.45; MenB inh: -106.2; Polio RdRp inh: 98.0

Results for CC(C)(C)c1ccc(C(=O)Nc2ccc(-c3nc4ccccc4o3)c(O)c2)cc1 ?
Polio RdRp inh: -10.0*

Results for Nc1ccc2c(c1)C(=O)N(CC1CCCO1)C2=O (configuration not stated) ?
Mtb MbtI inh: -37.0; AID504770: -0.7; MenB inh: -53.5; Polio RdRp inh: 98.0

How did CC1CCCCN1C(=O)CCS(=O)(=O)c1ccc2c(c1)n(C)c(=O)c(=O)n2C (configuration not stated) do in these assays?
Mtb MbtI inh: -5.3; AID504770: -0.5; MenB inh: -5.6; Polio RdRp inh: 102.0

How did Cc1cccc(-c2nc(C)c(CCNC(=O)C(C)(C)C)s2)c1 do in these assays?
Mtb MbtI inh: 13.5; AID504770: -0.05; MenB inh: -12.3; Polio RdRp inh: 102.0

Results for CCc1ccc(C2CC(c3ccccc3)=NN2C(=O)CCCC(=O)O)cc1 (configuration not stated) ?
Mtb MbtI inh: -5.5; AID504770: 0; MenB inh: -31.5; Polio RdRp inh: 98.0

Results for CCn1c(Cc2ccccc2)nnc1SCC(=O)c1ccc2c(c1)OCO2 ?
Mtb MbtI inh: 1.4; AID504770: -0.3; MenB inh: -0.2; Polio RdRp inh: 98.0

How did CSc1cccc(N2C(=O)C=CC2=O)c1 do in these assays?
AID504770: -2.15*

How did Cc1nc2c3cccnc3nn2c(C)c1CCC(=O)NCc1ccccc1 do in these assays?
Polio RdRp inh: 104.0

Results for Cn1c(Cc2ccccc2)n[nH]c1=S ?
Mtb MbtI inh: 51.9; AID504770: 1.3; MenB inh: -25.8; Polio RdRp inh: 101.0

Results for C=CCN1C(=O)/C(=C\c2ccc(OCc3ccccc3C#N)cc2)C(=O)NC1=S ?
Mtb MbtI inh: 74.1*; AID504770: -0.35; MenB inh: -56.4; Polio RdRp inh: 102.0

How did O=C1C=CC(=O)N1c1ccc2ccccc2c1 do in these assays?
Mtb MbtI inh: 99.6*; AID504770: -1.7; MenB inh: 3.3; Polio RdRp inh: 98.0

Results for COc1ccc(CCN2C(=O)CC(=O)NC2=S)cc1OC ?
Mtb MbtI inh: 27.4; AID504770: -0.35; MenB inh: -120.7; Polio RdRp inh: 100.0

How did O=C(c1ccccc1)N1CCn2c1nc1ccccc12 do in these assays?
AID504770: -0.85; MenB inh: -9.9; Polio RdRp inh: 110.0

Results for CCN(CC(=O)Nc1ccccc1OC)CC(=O)Nc1cccc2nsnc12 ?
Mtb MbtI inh: -35.5; AID504770: 0.25; MenB inh: -26.9; Polio RdRp inh: 103.0

Results for COc1ccc(-c2c(C#N)c(N)nc(OC)c2C#N)cc1 ?
Mtb MbtI inh: 41.7; AID504770: 0.1; MenB inh: -28.3; Polio RdRp inh: 101.0

How did Cc1ccc(N2CCN(C(=O)Nc3cn(CC(C)C)c(=O)c4ccccc34)CC2)c(C)c1 do in these assays?
Polio RdRp inh: 68.0*

What do the screens show for `Cc1cnc2c(c1)N1CCC2CC1`?
Mtb MbtI inh: 1.6; AID504770: 2.15; MenB inh: 39.3*; Polio RdRp inh: 102.0

What do the screens show for `CN(C)CCCNc1nnnn1-c1ccccc1`?
Mtb MbtI inh: 9.7; AID504770: -0.1; MenB inh: -2.6; Polio RdRp inh: 98.0

Results for Cn1c(CNC2CCCCC2)nc2ccccc21 ?
AID504770: -1.8
